Reference: PubChem BioAssay
The source made the active and inactive calls.

What was measured:
[1] = test system: PRMT1 (protein arginine N-methyltransferase 1); assay: small molecules binding arginine methyltransferase PRMT1 – biochemical, small-molecule microarray, 635 nm fluorescence, primary screen (AID 1088); details: higher = more signal;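 also: binding of Prmt1 protein to compounds spotted on small-molecule microarray slides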
[2] = growth effects on S. cerevisiae YJM789 – YJM789 clinical isolate, OD600, 24 h, basal, primary screen (AID 1089); details: higher = more signal, called active from +8 up or from −8 down;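 also: growth of clinical yeast isolate S. cerevisiae YJM 789 seeded 1000 cells per well; test concentration not given here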
[3] = S. pombe growth modifiers, basal conditions – strain 972, OD600, 24 h, no modulator, primary screen (AID 1090);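 also: basal condition with compound alone and no growth modifier present; test concentration not given here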; details: S. pombe 972 growth, higher = more signal, called active from +8 up or from −8 down
[4] = budding yeast growth modifiers under rapamycin – strain BY4716, OD600, 96 h, primary screen (AID 1091); also: test concentration not given here; details: S. cerevisiae BY4716 + rapamycin, higher = more signal, called active from +8 up or from −8 down
[5] = biological target: Torsin-1A-interacting protein 2 (Homo sapiens) (UniProt Q8NFQ8); assay: small molecules binding lysate-expressed LULL1 – cell lysate, human LULL1 lysate, 635/667 nm fluorescence, primary screen (AID 1092); details: small-molecule microarray, hLULL1 lysate binding, 635 nm fluorescence; higher = more signal;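 also: probe is lysate of COS7 cells overexpressing human LULL1; score merges per-feature 667 nm fluorescence with signal-to-noise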
Torsin-1A-interacting protein 2 (Homo sapiens), sequence (Q8NFQ8 whole entry, looked up): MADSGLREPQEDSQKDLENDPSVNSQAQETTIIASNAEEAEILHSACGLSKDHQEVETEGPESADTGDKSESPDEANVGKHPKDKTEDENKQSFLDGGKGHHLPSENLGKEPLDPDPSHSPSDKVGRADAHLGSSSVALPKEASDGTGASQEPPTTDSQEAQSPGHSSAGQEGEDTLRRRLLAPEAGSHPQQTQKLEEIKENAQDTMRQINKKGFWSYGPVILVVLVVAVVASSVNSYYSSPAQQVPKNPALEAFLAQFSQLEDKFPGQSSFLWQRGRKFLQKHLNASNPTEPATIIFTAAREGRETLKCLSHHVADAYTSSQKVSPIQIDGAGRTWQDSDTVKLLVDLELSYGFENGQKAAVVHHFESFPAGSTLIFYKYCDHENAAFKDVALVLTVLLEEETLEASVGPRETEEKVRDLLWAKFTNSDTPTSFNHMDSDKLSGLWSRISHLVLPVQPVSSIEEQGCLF

[6] = optical density change of DRC41 E. coli – strain DRC41, OD650, 24 h, E. coli filamentation project, primary screen (AID 1093);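 also: MC1000 strain lacking acrAB efflux and sulA so SOS filamentation is blocked; test concentration not given here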; details: E. coli DRC41 growth, higher = more signal, called active from +8 up or from −8 down
[7] = probe aLefty2 binding to arrayed compounds – biochemical, biotinylated probe, 635/667 nm fluorescence, primary screen (AID 1094); details: small-molecule microarray, higher = more signal;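 also: score merges spot fluorescence near 667 nm with spot signal-to-noise ratio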
[8] = test system: Noggin (protein binding on small-molecule microarray); assay: small molecules binding Noggin protein – biochemical, 635/667 nm fluorescence, primary screen (AID 1095); details: 635 nm fluorescence, higher = more signal;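 also: score merges 667 nm feature fluorescence with signal to noise over triplicate slides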
[9] = biological target: Neurogenic locus notch homolog protein 3 (Homo sapiens) (UniProt Q9UM47); assay: small molecules binding NOTCH3 protein – biochemical, 635/667 nm fluorescence, primary screen (AID 1096); details: small-molecule microarray, 635 nm fluorescence, higher = more signal
Neurogenic locus notch homolog protein 3 (Homo sapiens), sequence (Q9UM47 whole entry, looked up): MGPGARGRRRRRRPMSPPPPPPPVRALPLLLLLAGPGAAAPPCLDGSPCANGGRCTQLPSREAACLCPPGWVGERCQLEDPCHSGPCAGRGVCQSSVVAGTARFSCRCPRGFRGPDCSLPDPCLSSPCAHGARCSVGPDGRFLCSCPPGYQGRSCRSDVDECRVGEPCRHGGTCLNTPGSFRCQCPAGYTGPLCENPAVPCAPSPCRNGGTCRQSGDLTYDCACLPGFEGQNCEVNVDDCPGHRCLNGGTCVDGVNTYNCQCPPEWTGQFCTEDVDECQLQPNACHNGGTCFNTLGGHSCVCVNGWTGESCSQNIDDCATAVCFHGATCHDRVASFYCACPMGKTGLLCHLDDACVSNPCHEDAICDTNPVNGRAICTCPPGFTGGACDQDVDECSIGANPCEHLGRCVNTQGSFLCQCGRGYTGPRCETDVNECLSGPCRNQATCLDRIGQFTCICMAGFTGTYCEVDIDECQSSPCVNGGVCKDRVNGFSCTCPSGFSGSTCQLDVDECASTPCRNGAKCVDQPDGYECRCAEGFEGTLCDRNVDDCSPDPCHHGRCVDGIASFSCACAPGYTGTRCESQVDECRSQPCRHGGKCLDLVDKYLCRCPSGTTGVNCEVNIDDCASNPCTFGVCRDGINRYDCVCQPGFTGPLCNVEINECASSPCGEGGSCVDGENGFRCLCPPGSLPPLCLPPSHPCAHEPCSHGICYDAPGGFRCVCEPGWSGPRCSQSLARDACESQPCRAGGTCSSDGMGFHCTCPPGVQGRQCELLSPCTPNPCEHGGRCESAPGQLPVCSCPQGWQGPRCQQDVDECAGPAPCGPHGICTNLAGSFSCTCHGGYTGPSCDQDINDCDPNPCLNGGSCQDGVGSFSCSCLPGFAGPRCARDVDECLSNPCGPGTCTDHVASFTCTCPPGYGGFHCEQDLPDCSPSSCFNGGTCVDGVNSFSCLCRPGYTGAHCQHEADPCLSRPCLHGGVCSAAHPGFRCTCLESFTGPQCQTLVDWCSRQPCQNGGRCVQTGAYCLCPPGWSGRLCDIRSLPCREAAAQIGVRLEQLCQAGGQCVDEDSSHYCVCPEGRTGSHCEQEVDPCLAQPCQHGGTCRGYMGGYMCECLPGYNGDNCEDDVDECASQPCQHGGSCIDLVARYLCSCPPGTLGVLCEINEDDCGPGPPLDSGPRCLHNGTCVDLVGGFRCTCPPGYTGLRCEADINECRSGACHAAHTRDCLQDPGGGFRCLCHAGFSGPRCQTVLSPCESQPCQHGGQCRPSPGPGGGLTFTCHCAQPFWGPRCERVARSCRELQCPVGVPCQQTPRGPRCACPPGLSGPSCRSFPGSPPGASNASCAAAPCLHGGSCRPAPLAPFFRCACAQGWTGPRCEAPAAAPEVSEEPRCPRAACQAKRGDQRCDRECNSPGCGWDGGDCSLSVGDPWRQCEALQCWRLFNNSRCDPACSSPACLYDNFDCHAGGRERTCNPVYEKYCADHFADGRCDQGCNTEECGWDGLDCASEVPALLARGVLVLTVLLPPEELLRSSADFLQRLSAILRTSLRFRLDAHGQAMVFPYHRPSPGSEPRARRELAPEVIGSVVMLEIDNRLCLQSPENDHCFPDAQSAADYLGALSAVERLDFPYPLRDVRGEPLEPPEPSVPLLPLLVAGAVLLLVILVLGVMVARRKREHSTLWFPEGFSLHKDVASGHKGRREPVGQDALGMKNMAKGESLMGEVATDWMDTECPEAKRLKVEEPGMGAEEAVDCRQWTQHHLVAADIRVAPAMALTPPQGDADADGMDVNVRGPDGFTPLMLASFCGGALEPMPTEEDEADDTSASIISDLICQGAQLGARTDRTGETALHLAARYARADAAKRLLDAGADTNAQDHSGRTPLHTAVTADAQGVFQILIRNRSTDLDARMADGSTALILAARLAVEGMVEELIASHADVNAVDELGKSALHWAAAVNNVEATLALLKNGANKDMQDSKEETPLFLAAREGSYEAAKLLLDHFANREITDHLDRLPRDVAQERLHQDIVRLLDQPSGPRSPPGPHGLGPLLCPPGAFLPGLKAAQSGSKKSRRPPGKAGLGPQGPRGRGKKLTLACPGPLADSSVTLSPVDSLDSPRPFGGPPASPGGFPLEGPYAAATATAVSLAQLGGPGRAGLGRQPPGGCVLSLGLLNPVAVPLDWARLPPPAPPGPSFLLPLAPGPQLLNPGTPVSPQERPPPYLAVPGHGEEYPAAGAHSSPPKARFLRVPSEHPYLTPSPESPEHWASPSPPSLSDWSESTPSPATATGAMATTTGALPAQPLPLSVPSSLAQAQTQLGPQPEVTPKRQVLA

[10] = probe aEGFR binding to arrayed compounds – biochemical, biotinylated probe, 635/667 nm fluorescence, primary screen (AID 1097); details: small-molecule microarray, higher = more signal;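 also: probe is a biotinylated anti-EGFR antibody binding compounds printed on slides; score combines fluorescence near 667 nm and signal to noise of each spot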

Structure (SMILES)	composite z-score [1]	z-score [2]	z-score [3]	z-score [4]	composite z-score [5]	z-score [6]	composite z-score [7]	composite z-score [8]	composite z-score [9]	composite z-score [10]
CCCNC(=O)OC[C@H]1O[C@H](CCON=C(C)CCC(=O)OC[C@H]2O[C@H](c3ccccc3)C=C[C@@H]2Oc2ccc(OC)cc2)C=C[C@@H]1Oc1ccc(OC)cc1	-1.37	-1.66 (inactive)	0.702 (inactive)	-0.59 (inactive)	-1.09	0.0967 (inactive)	-0.0982	-0.184	-0.619	-0.042
COc1cccc([C@H]2Oc3ccc(OC)cc3C(=NO[C@H](C)c3cn([C@H](CO)Cc4ccccc4)nn3)[C@@H]2O)c1	0.203	-1.77 (inactive)	0.226 (inactive)	-1.21 (inactive)	0.202	0.928 (inactive)	-0.126	0.259	-0.657	-0.188
CCN1C(=O)[C@H]2[C@H]3[C@H](O)[C@H](O)CC(=O)[C@@H]3CC[C@H]2C1=O	0.705	0.0074 (inactive)	-0.268 (inactive)	-0.139 (inactive)	1.36	0.439 (inactive)	-0.145	0.441	0.717	-0.0115
CCCNC(=O)OC[C@H]1O[C@H](CCON=C(C)C)C=C[C@@H]1Oc1ccc(OC)cc1	0.612	-0.578 (inactive)	-5.54 (inactive)	0.0158 (inactive)	0.876	0.964 (inactive)	0.0472	0.422	-0.216	-0.0581
CCCNC(=O)OC[C@H]1O[C@H](CCON=C(C)CCN2CCCc3nc(C)c(C)cc32)C=C[C@@H]1Oc1ccc(OC)cc1	1.55	-0.663 (inactive)	-0.604 (inactive)	-0.0042 (inactive)	2.38	1.05 (inactive)	0.0408	0.634	0.991	0.101
CCN1C(=O)[C@H]2[C@H]3[C@H](O)[C@H](O)CC(=NO[C@@H](C)c4cn([C@H](CO)Cc5ccccc5)nn4)[C@@H]3CC[C@H]2C1=O	1.14	0.149 (inactive)	0.718 (inactive)	0.726 (inactive)	1.28	0.194 (inactive)	-0.264	0.387	0.988	0.0346
COc1ccc(O[C@H]2C=C[C@@H](c3ccccc3)O[C@@H]2CON=C(C)CCC(=O)OC[C@H]2O[C@H](c3ccccc3)C=C[C@@H]2Oc2ccc(OC)cc2)cc1	-2.44	0.76 (inactive)	0.91 (inactive)	0.525 (inactive)	-1.78	-0.0503 (inactive)	-0.294	-0.769	0.0708	-0.267
COc1ccc(O[C@H]2C=C[C@@H](c3ccccc3)O[C@@H]2CON=CC[C@@H]2C=C[C@H](OC(C)=O)[C@@H](COC(C)=O)O2)cc1	0.15	0.507 (inactive)	0.722 (inactive)	0.721 (inactive)	0.22	0.363 (inactive)	-0.107	0.691	-0.22	-0.0267
C#CCCCON=C1[C@H]2CCn3c(=O)n(-c4ccccc4)c(=O)n3[C@H]2[C@H](O)[C@@H]2O[C@H]12	0.192	-1.65 (inactive)	-0.813 (inactive)	-0.864 (inactive)	0.463	-0.623 (inactive)	-0.202	0.422	0.496	-0.0938
CO[C@H]1COC(=O)CC=C[C@@H](C)[C@H](OC)COC(=O)CCC[C@@H]1C	0.76	-1.47 (inactive)	-0.441 (inactive)	-1.37 (inactive)	-0.552	-0.351 (inactive)	-0.17	0.978	0.288	-0.163
CC(C)=CCCC(C)=CCON=C1C[C@@H](O)[C@@H](O)[C@@H]2[C@@H]3C(=O)N(C[C@@H]4CCCO4)C(=O)[C@@H]3CC[C@H]12	1.56	0.46 (inactive)	0.948 (inactive)	0.036 (inactive)	1.39	0.362 (inactive)	-0.111	0.987	1.08	0.122
COc1ccc(O[C@H]2C=C[C@@H](c3ccccc3)O[C@@H]2CON=C(C)C)cc1	-0.818	0.278 (inactive)	-2.91 (inactive)	0.0212 (inactive)	-0.222	0.511 (inactive)	0.175	-0.0668	-0.943	0.0102
COc1cccc([C@H]2Oc3ccc(OC)cc3C(=NOC(C)CN3CCCCc4nc(C)c(C)cc43)[C@@H]2O)c1 (stereo not given in full)	1.03	-0.915 (inactive)	-1.19 (inactive)	-1.48 (inactive)	1.45	1.25 (inactive)	0.0344	0.0286	0.32	0.044
CCOC(=O)[C@H](Cc1ccccc1)NC(=O)CCC1CC(OC(=O)NCc2cccc3ccccc23)CC2(CCCC(COC(=O)NCc3cccc(C(F)(F)F)c3)O2)O1 (stereo not given in full)	0.176	0.655 (inactive)	0.611 (inactive)	1.67 (inactive)	1.48	-0.353 (inactive)	-0.217	0.0178	0.212	-0.114
CCOC(=O)NN=C1C[C@@H](O)[C@@H](O)[C@@H]2[C@@H]3C(=O)N(Cc4ccc5c(c4)OCO5)C(=O)[C@@H]3CC[C@H]12	0.667	-0.126 (inactive)	0.119 (inactive)	-0.6 (inactive)	2.31	0.203 (inactive)	-0.289	0.303	-0.578	-0.0978
CO[C@H]1COC(=O)[C@H](C)NC(=O)[C@@H](C)COC(=O)[C@H]2CCCN2C(=O)CC=C[C@H]1C	1.08	-0.282 (inactive)	-0.658 (inactive)	-0.571 (inactive)	-0.412	0.492 (inactive)	-0.138	0.542	0.358	-0.0689
COC(=O)CC=C[C@@H](C)[C@@H](C=NO[C@@H]1O[C@H](COC(C)=O)[C@@H](OC(C)=O)[C@H](OC(C)=O)[C@H]1OC(C)=O)OC	1.18	0.492 (inactive)	0.146 (inactive)	0.119 (inactive)	0.062	-0.742 (inactive)	-0.0397	0.27	-0.297	-0.0506
CC(=O)O[C@H]1C2=CO[C@H](C)[C@H]3[C@H]4C5=C([C@H](O)[C@H]6O[C@H]6C5=O)[C@H](OC4C)[C@@]23C(=O)[C@@H]2O[C@@H]21 (stereo not given in full)	0.593	0.116 (inactive)	0.197 (inactive)	0.0253 (inactive)	0.946	-0.681 (inactive)	-0.299	0.433	0.392	-0.0047
COC(=O)[C@H]1[C@@H](O)[C@@]2(O)c3ccccc3O[C@@]2(c2ccccc2)[C@@H]1c1ccccc1	-0.701	0.0966 (inactive)	0.226 (inactive)	0.705 (inactive)	0.124	0.685 (inactive)	-0.0324	-0.169	-0.104	-0.123
CC[C@@H](c1ccccc1)n1c(=O)n2n(c1=O)[C@H]1[C@H](O)[C@@H]3O[C@@H]3C(=O)[C@H]1CC2	0.342	-0.0637 (inactive)	-2.45 (inactive)	-0.0584 (inactive)	0.396	0.473 (inactive)	0.444	0.417	0.285	-0.0431
O=C(NN=C1C[C@@H](O)[C@@H](O)[C@@H]2[C@@H]3C(=O)N(C[C@@H]4CCCO4)C(=O)[C@@H]3CC[C@H]12)OCc1ccccc1	-0.166	0.387 (inactive)	0.499 (inactive)	-0.186 (inactive)	0.126	0.52 (inactive)	0.0061	-0.284	-0.696	-0.19
CCOC(=O)[C@H](CC(C)C)NC(=O)CCC1CC(OC(=O)NCc2ccc3c(c2)OCO3)CC2(CCCC(COC(=O)NCCCN3CCCC3=O)O2)O1 (stereo not given in full)	1.49	-0.0618 (inactive)	0.162 (inactive)	-0.474 (inactive)	1.94	0.485 (inactive)	-0.166	1.36	1.04	-0.0271
CO[C@H]1COC(=O)[C@@H](Cc2ccccc2)NC(=O)[C@@H](C)COC(=O)CCC[C@@H]1C	0.231	-0.875 (inactive)	-0.301 (inactive)	-0.784 (inactive)	-0.502	0.17 (inactive)	-0.185	0.304	-0.0051	-0.0152
CCOC(=O)[C@H](CC(C)C)NC(=O)CCC1CC(OC(=O)NCc2cccc3ccccc23)CC2(CCCC(COC(=O)NCCOc3ccccc3)O2)O1 (stereo not given in full)	1.54	-0.524 (inactive)	0.269 (inactive)	0.231 (inactive)	1.13	0.0653 (inactive)	-0.177	0.317	0.859	-0.171
C=CC[C@@H]1C=C[C@H](ON=C(C)CCN2CCc3nc(-c4ccccc4)c(-c4ccccc4)cc3C2)[C@@H](CO)O1	1.55	-0.67 (inactive)	-4.53 (inactive)	-3.82 (inactive)	1.53	1.42 (inactive)	-0.152	0.631	0.858	-0.0332
C#CCCCON=C1C[C@@H](O)[C@@H](O)[C@@H]2[C@@H]3C(=O)N(Cc4ccccc4)C(=O)[C@@H]3CC[C@@H]12	-0.526	-0.956 (inactive)	-0.351 (inactive)	-1.61 (inactive)	-0.569	0.49 (inactive)	-0.0409	0.224	0.0798	-0.14
CSCC[C@@H]1NC(=O)CC=C[C@@H](C)COC(=O)[C@@H](C)COC1=O	1.21	0.506 (inactive)	-0.463 (inactive)	-0.318 (inactive)	0.0424	0.59 (inactive)	-0.103	0.882	-0.142	-0.197
C=Cc1ccc([C@H]2N[C@H](C(=O)O)CC[C@@H]2C)cc1	-1.29	-0.382 (inactive)	-0.261 (inactive)	-0.676 (inactive)	-0.447	0.58 (inactive)	0.0772	0.0295	0.417	-0.0349
O=C1C=C[C@@H](O)[C@@H]2[C@@H]3C(=O)N(C[C@@H]4CCCO4)C(=O)[C@@H]3CC[C@@H]12	-0.168	0.026 (inactive)	-0.479 (inactive)	0.818 (inactive)	0.276	0.656 (inactive)	-0.139	0.54	0.541	-0.0208
